The values below come from PubChem BioAssay AID504375 (National Center for Advancing Translational Sciences (NCATS), 2011).

The structures appear in SMILES notation. Out of some 1,600 compounds screened, about 25 (2%) were called active. Roughly 7% stayed inconclusive and do not appear here. Calls come from the whole dose curve; as a rule, active = well fitted inhibition curve with a large enough effect; inconclusive = small, poorly fitted or top-dose-only effect, or effect the other way; inactive = no such curve, though single readings can be large or run the other way. The list comes from a sample in which actives are over-represented; it also holds similar structures and randomly drawn compounds. Entries that show only a call come without a potency.
Potency is the fitted concentration of half-maximal effect.

For the assay, the target named is Runt-related transcription factor 1 (Homo sapiens) + Core-binding factor subunit beta (Homo sapiens) (UniProt Q01196+Q13951). Kind of assay: qHTS Assay for Compounds Blocking the Interaction Between CBF-beta and RUNX1 for the Treatment of Acute Myeloid Leukemia: Hit Validation with Orthogonal Assay. As to conditions: CBFbeta-RUNX1 binding orthogonal assay, biochemical; series mostly up to 41 µM. From the text: NIH Chemical Genomics Center [NCGC]
Chain of Runt-related transcription factor 1 (Homo sapiens) + Core-binding factor subunit beta (Homo sapiens) (Q01196 whole entry, looked up): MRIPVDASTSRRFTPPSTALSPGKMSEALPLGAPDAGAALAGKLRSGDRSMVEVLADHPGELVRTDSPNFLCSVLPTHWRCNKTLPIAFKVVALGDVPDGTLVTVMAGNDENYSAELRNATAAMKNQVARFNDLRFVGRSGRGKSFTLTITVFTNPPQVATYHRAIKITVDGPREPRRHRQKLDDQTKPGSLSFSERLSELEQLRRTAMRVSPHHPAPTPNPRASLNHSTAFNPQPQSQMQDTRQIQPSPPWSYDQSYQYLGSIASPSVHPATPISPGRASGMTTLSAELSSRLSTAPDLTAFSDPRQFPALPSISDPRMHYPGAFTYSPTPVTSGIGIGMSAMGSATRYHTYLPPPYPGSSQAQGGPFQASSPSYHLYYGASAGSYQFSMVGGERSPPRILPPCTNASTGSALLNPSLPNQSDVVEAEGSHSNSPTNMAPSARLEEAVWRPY
Chain of Runt-related transcription factor 1 (Homo sapiens) + Core-binding factor subunit beta (Homo sapiens) (Q13951 whole entry, looked up): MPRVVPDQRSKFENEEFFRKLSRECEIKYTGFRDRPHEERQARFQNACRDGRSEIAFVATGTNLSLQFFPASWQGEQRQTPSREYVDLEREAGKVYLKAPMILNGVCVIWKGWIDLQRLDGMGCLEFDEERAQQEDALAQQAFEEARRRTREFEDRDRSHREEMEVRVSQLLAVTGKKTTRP
NIH Molecular Libraries Probe Production centers Network [MLPCN]
Assay Submitter (PI): Paul Liu
Core Binding Factor (CBF) abnormalities are associated with 20-25% of all acute myeloid leukemias (AML), of which 5-10% are further sub classified as acute myelomonocytic leukemia with eosinophilia, also known as M4Eo in the FAB classification scheme. This subtype of leukemia is usually associated with chromosome 16 inversion (p13:q22). Chromosome 16 inversion results in formation of the fusion oncogene CBFB-MYH11, which encodes the fusion protein CBF-beta-SMMHC.
It has been hypothesized that the interference of CBF-beta and RUNX1 binding could have therapeutic implications for patients with CBF mediated leukemias. We developed a CBF-beta and RUNX1 binding assay in AlphaScreenTM format and optimized it for high throughput screening to search for inhibitors. The goal of this project is to screen MLPCN's compound collection (MLSMR) for identifying the inhibitors of the interaction between CBF-beta and RUNX1 proteins as research probes. If these probes work well in the animal models, the ultimate goal of this project is to development a new drug treatment for this disease.
This assay can not be used to assess how apparent inhibitors interfere with protein binding, and whether inhibitors specifically bind to either protein. Disruption of this protein-protein interaction, through any mechanism, is the intended target activity.
The present data set was run to confirm the activity of hits from the primary screen using an orthogonal assay technology for measuring protein-protein interaction disruption.
A TR-FRET (time resolved fluorescence resonance energy transfer) assay was performed using the same assay buffer, protein concentrations and incubation times as described previously in the AlphaScreen assay, except that terbium (Tb+) labeled anti-his-antibody and XL665 linked streptavidin were used to capture the binding signal. The Tb+ labeled anti-his-antibody captures His(6)-CBF and XL665 linked streptavidin binds to biotin-RUNX1. The binding of RUNX1 to CBFbrings Tb+ and XL665 to proximity resulting in a TR-FRET signal. Briefly, in a white 384-well plate, 10 µl/well of mixture of biotin-RUNX1 and His(6)-CBFwere incubated with 10 µl/well buffer (positive control) or 10 µl/well compounds (negative control) for 20 min followed by an addition of 10 µl/well of Tb+ labeled anti-his(6)-antibody and XL665 linked streptavidin. After 90 min of incubation in the dark, the assay plate was measured in the Envision plate reader using TR-FRET detection mode. For the 1536-well plate format, 3 µl/well mixture of biotin-RUNX1 and His(6)-CBF (30 nM per protein) was incubated with 23 nl/well compound (dissolved in 100% DMSO) or the equivalent DMSO concentration (positive control) for 30 min followed by the addition of 1 µl/well of 0.44 ng Tb+ labeled anti-his(6)-antibody and 5 nM streptavodin-XL665. After 90 min of incubation, the assay plate was measured in the Envision plate reader.
The TR-FRET assay for detecting interaction between HIV-I Tat and […] was similarly performed with the recombinant full-length HIV-I Tat CLADE B and HIV-I Tat Biotin conjugated proteins supplied by Diatheva (Fano, Italy). Briefly, the His-CBF and Biotin-RUNX1 complex at a working concentration of 83.3 nM per protein were pre-incubated in assay buffer for 10 minutes on ice. Then HIV-I Tat or unlabeled CBF were added to reach final concentrations (Supplementary Figure 4b) and incubated for 5 minutes. Finally anti-His antibody and streptavidin-XL665 at a final concentration of 2.2 ng and 5 nM, respectively, were added to the plate, which was incubated for 1 hr prior to reading on the PerkinElmer Envision plate reader.
Keywords: MLSMR, MLPCN, NIH Roadmap, qHTS, NCGC, Core binding factor, CBF, CBF-beta, Acute myeloid leukemia
Background: qHTS replaces the single test concentration by a dilution series.
With `CN(C)c1nc(-c2ccccn2)nnc1-c1ccccc1`, the Potency is 22.4 µM (active). As for `COCCn1c(-c2ccc(Br)cc2)nc2oc3cc(OC)ccc3c(=O)c2c1=O`, the entry is “inactive”. As for `O=C(O)CSCC(=O)N1CCCN(c2nc3ccc(Cl)cc3s2)CC1`, the entry is “inactive”; as for `CCCCc1c(C)nc(N2CCCC2)[nH]c1=O`, “inactive”; as for `O=C(O)C1Nc2c(O)cccc2C2C=CCC12` (centres undefined), 3.55 µM (active). As for `COc1cccc2c1NC(C(=O)O)C1CC=CC21` (centres undefined), the figure is 7.94 µM (active); as for `C/C(Cc1ccccc1)=N\NC(=O)CNC(=O)c1ccc(Cl)cc1Cl`, “inactive”. Take `C/C(=N\NC(=O)c1cc(-c2cccc([N+](=O)[O-])c2)n[nH]1)c1ccc(F)cc1`: the Potency entry is “inactive”.

For the molecule `COc1ccc(C(=O)COc2ccc(C)cc2NC(C)=O)cc1`, the Potency result was “inactive”.

Regarding `COc1ccc(NS(=O)(=O)c2ccc(Cl)s2)cn1`, the Potency entry was “inactive”. On to `COc1cccc(N/C(=N/C(=S)Nc2ccc(C)cc2C)Nc2nc(C)cc(C)n2)c1`, for which the Potency result is “inactive”. As for `Cc1cc(O)c(C=O)c2c1C(=O)Oc1c(COC(=O)/C=C/C(=O)O)c(O)c(C(=O)O)c(C)c1O2`, the figure is 28.2 µM (active); as for `COc1ccc(C2Sc3ccccc3N(CCN(C)C)C(=O)C2OC(C)=O)cc1` (centres undefined), “inactive”. As for `COc1ccc2[nH]c(C(=O)N3CCCN(Cc4ccc(F)cc4)CC3)cc2c1`, the entry is “inactive”; as for `Cc1nn2c(NCCN(C)C)c3c(nc2c1-c1ccccc1)CCCC3`, “inactive”. As for `CC(=O)CCn1cc([N+](=O)[O-])nc1C`, the entry is “inactive”.

As to `CC(=O)Nc1cccc(OCCCNC(=O)c2cccc3ccccc23)c1`, the Potency entry was “inactive”. As for `O=C(/C=C/c1ccc(O)c(O)c1)c1ccccc1O`, the entry is “inactive”; as for `c1ccc(N2CCOCCOCCOCCOCC2)cc1`, “inactive”.

Consider `Cc1cc(NC(=O)CSc2nc3ccccc3[nH]2)n(-c2ccccc2)n1`, for which the Potency entry was “inactive”. As for `Oc1cccc(O)c1O`, the figure is 0.888 µM (active); as for `S=c1[nH]nc([C@@H]2C[C@H]2c2ccccc2)n1-c1ccccc1Cl`, “inactive”. As to `Cc1nn(-c2ccccc2)nc1C(=O)NNC(=O)c1cccc2ccccc12`, the Potency result is “inactive”. In the case of `Cc1ccc2c(c1C)NC(C(=O)O)C1CC=CC21` (centres undefined), the Potency was 7.08 µM (active). As for `CC(C)c1nc2oc3c(N(C)CCO)ncnc3c2c2c1CCC2`, the entry is “inactive”. As for `Cc1nc2ccc(NC(=S)N3CCOCC3)cc2nc1C`, the figure is 12.6 µM (active). As for `CCSc1cc(Cl)nc(N)n1`, the entry is “inactive”.

With `Nc1nc(NCc2ccco2)nc(NCCO)c1[N+](=O)[O-]`, the Potency result is “inactive”. As for `COc1ccccc1OCc1ccc(C(=O)NN)o1`, the entry is “inactive”. As for `CCN1C/C(=C/c2cccs2)c2nc3ccccc3c(C(=O)O)c2C1`, the entry is “inactive”. For `COc1ccc(OS(=O)(=O)c2c(C)noc2C)cc1`, the Potency result was “inactive”. On to `COc1ccc2nc(-c3ccc(Cl)cc3)cc(C(=O)O)c2c1`, for which the Potency result is “inactive”. In the case of `O=C(Nc1ccc2ccccc2c1)c1ccc(Cl)cc1Cl`, the Potency entry is “inactive”. As for `C/C(=N\O)C1CC(CC(=O)O)C1(C)C` (centres undefined), the entry is “inactive”. `CCCNC(=S)Nc1ccccc1`: the Potency entry is “inactive”. As for `O=C(CCl)NCCCN(C(=O)C(Cl)Cl)c1ccc([N+](=O)[O-])cc1`, the entry is “inactive”. As for `CC1CCC2(CC1)NC(=S)N(C(C)(C)C)N2` (centres undefined), the entry is “inactive”; as for `CCCCCNc1nc2sc3c(c2c(=O)n1-c1cccc(Cl)c1)CCN(C)C3`, “inactive”. On to `Cc1ccccc1NC(=S)Nc1ccccn1`, for which the Potency result was “inactive”. As for `O=C(O)C1CC(c2ccccc2)=Nc2ccccc2S1` (centres undefined), the entry is “inactive”. As for `COc1ccccc1C1CCN(C(=O)c2cccs2)CC1`, the entry is “inactive”; as for `CCCSc1nnc(NC(=O)Nc2ccc(C)cc2)s1`, “inactive”. As for `O=C(O)C1Nc2c(O)cc(Cl)c([N+](=O)[O-])c2C2C=CCC12` (centres undefined), the entry is “inactive”. As to `CC(=O)N1N=C2c3ccccc3CCC2C1c1cccs1` (centres undefined), the Potency result was “inactive”.

Take `Cc1ccc(NC(=S)Nc2ccccn2)cc1C`: the Potency entry was “inactive”.

Take `CCCc1cc(=O)oc2c(CN(CC)CC)c(O)c(Cl)cc12`: the Potency entry was “inactive”.

For `CC(=O)COc1nc2c(c(-c3ccco3)c1C#N)CCc1ccccc1-2`, the Potency result was “inactive”. In the case of `O=C(/C=C/c1cn(CC(O)CN2CCOCC2)c2ccccc12)c1cccs1` (centres undefined), the Potency result is “inactive”. For `Cc1ccc(OCC(=O)N(Cc2ccc(N(C)C)cc2)C2CCS(=O)(=O)C2)cc1C` (centres undefined), the Potency result was “inactive”. Regarding `O=C(NN1C(=O)C2CCCCC2C1=O)c1ccco1` (centres undefined), the Potency result was “inactive”. As for `NC(=O)c1ccc(NC(=O)COC(=O)/C=C/c2ccc3c(c2)OCO3)cc1`, the entry is “inactive”; as for `Cc1onc(-c2ccccc2)c1C(=O)NNC(=S)NC(=O)c1ccc2c(c1)OCO2`, “inactive”. As for `COc1cc(OC)c(OC)cc1/C=N/NC(=O)CCc1c(C)n[nH]c1C`, the entry is “inactive”. As for `COc1ccc(/C=C/C(=O)Oc2cc(O)cc(O)c2)cc1`, the entry is “inactive”; as for `Fc1c(CSC(=S)N2CCOCC2)cccc1CSC(=S)N1CCOCC1`, “inactive”; as for `Cc1ccc(Cl)cc1NC(=S)NN`, “inactive”. Consider `CC(=O)N1CCCC1(C(=O)O)c1ccccc1` (centres undefined), for which the Potency entry was “inactive”.

As for `COc1ccccc1N1C(=O)[C@@H]2[C@H](C1=O)[C@H](C(=O)c1ccc(OC(C)=O)cc1)N1N=CC=C[C@@H]21`, the Potency result was “inactive”. As to `Nc1c(Cl)ncnc1NCC(O)CO` (centres undefined), the Potency entry was “inactive”.
